The record followed here is PubChem BioAssay (NCI).

About 83,000 compounds went through this panel and 20% of them were active in at least one assay; those are over-represented in the sample as a whole.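 Values shown are percent growth following 48 h exposure of cells in 96-well plates to a single concentration of compound; below 10 was considered active.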 A number with no mark means an inactive call. Active and inactive are the calls of the source.

Common to all, as to assay: NCI-60 one-dose screen, 48 h (100 = growth as untreated, 0 = no growth, -100 = all killed)
Holding throughout (conditions): 10 µM unless noted

Assay [1] deals with HCT-15 colon.
The test system of assay [2] is HT29 colon.
The test system of assay [3] is SNB-75 CNS.
In assay [4] the test system is SNB-19 CNS.
Assay [5] concerns U251 CNS.
Assay [6] has as its system PC-3 prostate.
The test system of assay [7] is SK-MEL-5 melanoma.
For assay [8], the system named is UACC-62 melanoma.
Assay [9] concerns SK-MEL-28 melanoma.

On to `CCOc1ccc(NC(=O)c2ccoc2COc2ccccc2)cc1`, for which the growth in assay [1] is 101%; in assay [2], 107%; in [3], 107%; in assay [4] it was 95.3%; in [5] it was 99.4%; in assay [6], 95.7%. Besides, the growth in assay [7] was 99.1%; in assay [8] it was 79.8%; in [9], 101%.

Consider `CC(=O)O[C@H]1CC[C@@]2(C)[C@@H](CC[C@@H]3[C@@H]2CC(=O)[C@@]2(C)[C@H]3C[C@@H](C3CCCC3=O)[C@@H]2C(C)=O)C1` (stereo partly drawn), for which the growth in assay [1] is 106%; in assay [2] it was 95.6%; in [3] it was 97.4%; in assay [4], 94.2%; in [5], 102%; in assay [6], 93.1%. Moreover, the growth was 108% in [7], 91.6% in assay [8] and 113% in assay [9].

Consider `CC(C)(C)c1[nH]nc2c1C(c1cc3ccccc3[nH]c1=O)Nc1cc(C(=O)OCc3ccccc3)ccc1N2` (stereo not drawn), for which the growth in assay [1] was 55.3%; in [2], 62.1%; in assay [3], 71.7%; in assay [4] it was 61.7%; in assay [5], 51.6%; in assay [6] it was 41.4%. Besides, the growth in assay [7] was 39.3%; in [8], 49.1%; in assay [9] it was 77.2%.

As for `COCCNC1=C(Cl)C(=O)c2ccccc2C1=O`, the growth in assay [1] is 90.3%; in [2], 101%; in assay [3], 74.5%; in assay [4], 102%; in assay [5] it was 91.3%; in assay [6], 117%. Moreover, the growth is -6.75% (active) in assay [7], 90.9% in assay [8] and 109% in [9].

Regarding `O=C1C(Cl)=C(Nc2ccc(S(=O)(=O)c3ccc(NC4=C(Cl)C(=O)c5ccccc5C4=O)cc3)cc2)C(=O)c2ccccc21`, the growth was 0.496% (active) in assay [1]; 32.6% in assay [2]; 57.7% in assay [3]; 44.8% in assay [4]; 5.68% (active) in assay [5]; 15.8% in assay [6]. Further, the figures for the growth in assay [7], in assay [8] and in assay [9] were 49.3%, 12.5% and 14.2%, respectively.

As for `COc1cc2c(cc1OC)C(=O)/C(=C/c1cc(-c3ccc4c(c3)OCO4)n[nH]1)C2`, the growth was -39.9% (active) in assay [1]; -29.5% (active) in [2]; -4.64% (active) in assay [3]; 9.31% (active) in assay [4]; -75.5% (active) in [5]; -65.7% (active) in assay [6]. Also, the growth in assay [7] was 48.4%; in assay [8], 25.8%; in assay [9] it was 0.563% (active).

Regarding `COc1ccc(/C=C(\C#N)c2cc3ccccc3n2C(C)=O)cc1`, the growth in assay [1] was 41%; in [2] it was 68.8%; in [3], 74%; in assay [4], 87.2%; in [5], 87.1%; in assay [6], 84.6%. The results for the growth in [7], in [8] and in assay [9] were 92.2%, 74.1% and 87.2%, respectively.
